Experimental findings from PubChem BioAssay (NCI) are described below.

Among the test systems are SR leukemia; RPMI-8226 leukemia; OVCAR-8 ovarian; OVCAR-5 ovarian; SK-OV-3 ovarian; IGROV1 ovarian; OVCAR-3 ovarian; HS 578T breast; NCI/ADR-RES ovarian; T-47D breast; MDA-MB-435 melanoma; SW-620 colon; MCF7 breast; HCT-116 colon; HCC-2998 colon; KM12 colon; BT-549 breast.
Holding throughout (assay): NCI-60 one-dose screen, 48 h (100 = growth as untreated, 0 = no growth, -100 = all killed)
Settings in all cases: 10 µM unless noted

The panel holds about 83,000 compounds, 20% with a hit somewhere; the sample as a whole holds those more often.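 How to read the values: 0–100, growth inhibition (40 = 60% inhibited); 0, no net growth; -100 to 0, cell death (-40 = 40% of starting cells died; -100 = all dead).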 Values without a mark were called inactive. Calls of active or inactive are those of the source. Rule for the calls: active = growth percent below 10; inactive = the rest.

`O=[N+]([O-])c1ccc(O)c(-c2nc3ccccc3s2)c1`: the growth is 84.5% in the experiment with SR leukemia; 51.1% in the experiment with RPMI-8226 leukemia; 92% in the experiment with OVCAR-8 ovarian; 112% with OVCAR-5 ovarian; 81.2% in the experiment with SK-OV-3 ovarian; 70% with IGROV1 ovarian. The growth in the experiment with OVCAR-3 ovarian is 47.9%; in the experiment on HS 578T breast, 67.3%; with NCI/ADR-RES ovarian, 82.8%; in the experiment with T-47D breast it was 49.7%; in the experiment on MDA-MB-435 melanoma, 71.4%; in the experiment on SW-620 colon, 87.8%. For the same compound, the growth in the experiment on MCF7 breast was 81%; with HCT-116 colon it was 73%; in the experiment with HCC-2998 colon it was 89.7%; with KM12 colon it was 77.2%.

Regarding `COc1cc(/C=C/C(=O)/C=C/c2ccc(-n3ccnc3)cc2)ccc1O`, the growth in the experiment on SR leukemia was 25.1%; in the experiment on RPMI-8226 leukemia, -5.38% (active); in the experiment with OVCAR-8 ovarian, 29.2%; in the experiment on OVCAR-5 ovarian, 100%; with SK-OV-3 ovarian, 91.5%; in the experiment on IGROV1 ovarian, -28.4% (active). Also, the growth is 34.4% in the experiment with OVCAR-3 ovarian; 86% with HS 578T breast; 99% in the experiment with NCI/ADR-RES ovarian; 58% with T-47D breast; 102% in the experiment with BT-549 breast; -9.19% (active) in the experiment on MDA-MB-435 melanoma. The growth with SW-620 colon is 8.7% (active); in the experiment on MCF7 breast, 6.22% (active); with HCT-116 colon it was 97.5%; in the experiment on HCC-2998 colon, 42.7%; in the experiment with KM12 colon, -42.4% (active).

`Brc1ccc2c(c1)CN(C1CCCCC1)CO2`: the growth with SR leukemia was 96.3%; in the experiment on RPMI-8226 leukemia, 103%; in the experiment on OVCAR-8 ovarian it was 114%; in the experiment with OVCAR-5 ovarian, 97.9%; in the experiment on SK-OV-3 ovarian it was 92.3%; with IGROV1 ovarian, 107%. The growth was 116% in the experiment on OVCAR-3 ovarian; 91.7% in the experiment with HS 578T breast; 96.2% with T-47D breast; 103% in the experiment with MDA-MB-435 melanoma; 100% in the experiment on SW-620 colon; 106% with MCF7 breast. The growth in the experiment with HCT-116 colon was 108%; with HCC-2998 colon it was 102%; with KM12 colon it was 100%.

In the case of `C=C(C)[C@@H]1CC[C@]2(C(=O)OC)CC[C@]3(C)[C@H](CC[C@@H]4[C@@](C)(CCc5nn[nH]n5)[C@H](C(=C)C)CC[C@]43C)[C@@H]12`, the growth with SR leukemia is 21.7% [100 µM]; with RPMI-8226 leukemia it was -0.796% [100 µM] (active); with OVCAR-8 ovarian, 7.09% [100 µM] (active); with OVCAR-5 ovarian it was 5.88% [100 µM] (active); with SK-OV-3 ovarian, -2.47% [100 µM] (active); in the experiment with IGROV1 ovarian it was -8.32% [100 µM] (active). Besides, the growth with OVCAR-3 ovarian was -60.4% [100 µM] (active); with HS 578T breast it was -31% [100 µM] (active); with NCI/ADR-RES ovarian, -7.5% [100 µM] (active); with T-47D breast, -5.51% [100 µM] (active); in the experiment on BT-549 breast, -12.1% [100 µM] (active); in the experiment on MDA-MB-435 melanoma, -54% [100 µM] (active). For the same compound, the growth was -19.6% [100 µM] (active) with SW-620 colon; 5.06% [100 µM] (active) in the experiment on MCF7 breast; -21.5% [100 µM] (active) in the experiment on HCT-116 colon; -53.5% [100 µM] (active) in the experiment on HCC-2998 colon; -43.7% [100 µM] (active) in the experiment on KM12 colon.

As for `CC1(C)C(=O)/C(=C\c2ccco2)C[C@]2(C)[C@H]3CC=C4[C@@H]5C[C@](C)(C(=O)O)CC[C@]5(C)CC[C@@]4(C)[C@]3(C)CC[C@@H]12`, the growth in the experiment on SR leukemia is 46.8% [100 µM]; in the experiment on RPMI-8226 leukemia, 0.425% [100 µM] (active); in the experiment on OVCAR-8 ovarian it was -46.1% [100 µM] (active); in the experiment with OVCAR-5 ovarian, -46.2% [100 µM] (active); in the experiment on SK-OV-3 ovarian, -77.2% [100 µM] (active); with IGROV1 ovarian it was -61.9% [100 µM] (active). The growth in the experiment on OVCAR-3 ovarian is -60.1% [100 µM] (active); in the experiment on HS 578T breast, -16.2% [100 µM] (active); in the experiment on T-47D breast it was -8.17% [100 µM] (active); with BT-549 breast, -62.6% [100 µM] (active); in the experiment with MDA-MB-435 melanoma it was -75.1% [100 µM] (active); in the experiment on MCF7 breast it was -43.1% [100 µM] (active). The growth in the experiment with HCC-2998 colon was -90.1% [100 µM] (active).

Turning to `CCOc1ccc(S(=O)(=O)Nc2ccc3c(c2)N(S(=O)(=O)CC)CCC3)cc1`, the growth was 97.6% in the experiment on SR leukemia; 77.1% in the experiment on RPMI-8226 leukemia; 77.5% in the experiment on OVCAR-8 ovarian; 94.6% in the experiment on OVCAR-5 ovarian; 72.7% with SK-OV-3 ovarian; 71.3% in the experiment on IGROV1 ovarian. The growth in the experiment with OVCAR-3 ovarian was 54.3%; with HS 578T breast, 80.7%; in the experiment on NCI/ADR-RES ovarian, 89.9%; with T-47D breast, 68.1%; with BT-549 breast it was 95.2%; in the experiment on MDA-MB-435 melanoma, 78.8%. Further, the growth is 68.3% in the experiment on SW-620 colon; 44.9% in the experiment on MCF7 breast; 90.8% in the experiment with HCT-116 colon; 78.2% with HCC-2998 colon; 77% with KM12 colon.

As to `CC1(C)[C@@H](NOCCCN)CC[C@]2(C)[C@H]3C(=O)C=C4[C@@H]5C[C@](C)(C(=O)O)CC[C@]5(C)CC[C@@]4(C)[C@]3(C)CC[C@@H]12`, the growth was 17.9% [100 µM] in the experiment with SR leukemia; -5.46% [100 µM] (active) in the experiment with RPMI-8226 leukemia; -25.9% [100 µM] (active) in the experiment with OVCAR-8 ovarian; -100% [100 µM] (active) in the experiment with OVCAR-5 ovarian; -23.7% [100 µM] (active) in the experiment with SK-OV-3 ovarian; -88.5% [100 µM] (active) in the experiment on IGROV1 ovarian. For the same compound, the growth in the experiment on OVCAR-3 ovarian was -50.1% [100 µM] (active); in the experiment on HS 578T breast, -22.8% [100 µM] (active); in the experiment with NCI/ADR-RES ovarian, -34.2% [100 µM] (active); with T-47D breast, -29.8% [100 µM] (active); with BT-549 breast, -23.2% [100 µM] (active); in the experiment with MDA-MB-435 melanoma it was -59.1% [100 µM] (active). The growth is -43.3% [100 µM] (active) with SW-620 colon; -25.2% [100 µM] (active) with MCF7 breast; -87.4% [100 µM] (active) with HCT-116 colon; -50% [100 µM] (active) with HCC-2998 colon; -65.8% [100 µM] (active) in the experiment on KM12 colon.

On to `Cc1cnc(N)nc1OCCNC(=O)c1cccc(-c2ccc(S(=O)(=O)Nc3ccc4c(c3)N(C(=O)C3CC3)CCC4)cc2)c1`, for which the growth with SR leukemia was 104%; with RPMI-8226 leukemia, 42.7%; with OVCAR-8 ovarian, 67.4%; with OVCAR-5 ovarian, 105%; in the experiment on SK-OV-3 ovarian, 98.8%; in the experiment with IGROV1 ovarian, 74%. The growth is 79.5% in the experiment on OVCAR-3 ovarian; 75.3% with HS 578T breast; 102% in the experiment with NCI/ADR-RES ovarian; 36.9% in the experiment with T-47D breast; 66.2% with BT-549 breast; 78.8% with MDA-MB-435 melanoma. In addition, the growth in the experiment with SW-620 colon is 99.1%; with MCF7 breast, 77.2%; in the experiment with HCT-116 colon, 76.3%; in the experiment with HCC-2998 colon, 77.4%; in the experiment with KM12 colon, 75.2%.
